Out of some 3,600 compounds screened, about 900 (25%) were called active. No rule for the calls is given here. These entries were drawn from the full list. Measured potencies and affinities stand elsewhere.
biological target: Protein Tat (Human immunodeficiency virus type 1 group M subtype B (isolate HXB2)) (UniProt P04608); assay: inhibitors of Tat binding to TAR RNA, dose response, counter-screen for Vif-APOBEC3G degradation inhibitor project, biochemical, fluorescence polarization, FAM-labeled TAR RNA (AID 1117361); settings: outcome: dose series up to 100 µM unless noted; series mostly up to 100 µM; inhibition: at the top concentration

SMILES	inhibition	outcome
COc1ccc(NCc2nnc(SCC(=O)N3CCCc4ccccc43)o2)cc1	7.43% (inactive)	–
O=c1oc(-c2cccnc2)nc2ccccc12	–	inactive
CC(C)(C)c1ccc(NC(=S)NCc2cccnc2)cc1	–	inactive
FC(F)Oc1ccccc1NC(=S)Nc1cccnc1	4.12% (inactive)	–
COc1ccc(N2C(=O)C3CCCN3C2c2ccc(C)cc2)cc1 (stereo not given)	–	inactive
Cn1c(CNC(=O)C2CCCCC2)cc2cc(Cl)ccc21	–	inactive
CS(=O)(=O)N1CCC(C(=O)NCCc2ccccc2)CC1	–	inactive
CC(CN1CCN(C)CC1)OC(=O)c1ccccc1Cl (stereo not given)	–	inactive
COc1ccc(C)cc1NC(=O)c1[nH]c(C)c(C(C)=O)c1C	4.73% (inactive)	–
COc1ccccc1N1CCN(C(=O)C(F)F)CC1	0.33% (inactive)	–
O=C(NCc1ccc(N2CCCC2=O)cc1)NC1CCCCC1	1.35% (inactive)	–
Cc1ccc2nc(C3CCN(CC(=O)Nc4ccc5c(c4)OCCO5)CC3)[nH]c2c1	4.73% (inactive)	–
O=C1NC2(CCCCC2)NN1c1ccccc1	1.35% (inactive)	–
O=C(O)c1ccc2c(c1)C(c1ccccc1)OC2=O (stereo not given)	24.6% (inactive)	–
Cc1cc(C)c2c(c1)[C@@H]1C=CC[C@@H]1[C@H](c1ccc(S(=O)(=O)N3CCOCC3)cc1)N2	19.8% (inactive)	–
CCC(C)NS(=O)(=O)c1ccc(S(=O)(=O)N(CC(=O)Nc2ccccc2)CC2CCCO2)cc1 (stereo not given)	–	inactive
COc1ccccc1S(=O)(=O)Cc1ccc(C(=O)N2CCN(c3ccccn3)CC2)o1	8.78% (inactive)	–
CCN1CCN(CCCNC(=O)c2ccc3c(c2)NC(=O)c2ccccc2S3)CC1	–	inactive
CC1(C)CC(=O)C2=C(C1)N(Cc1ccc(F)cc1)C(=O)C2(NC(=O)c1cccnc1)C(F)(F)F (stereo not given)	1.35% (inactive)	–
CC(=O)Nn1cc2c(=O)n(C)c(=O)n(C)c2c1	13.5% (inactive)	–
CCN(CC)CCN1C(=O)c2ccccc2NC1c1ccc(N(C)C)cc1 (stereo not given)	–	inactive
COc1cc(NC(=O)c2cc3nc(C)cc(C)n3n2)c(OC)cc1Cl	8.78% (inactive)	–
Cc1ccc2c(c1)c(CC(=O)Nc1ccc(C)c(F)c1)c(C(=O)O)n2C	–	inactive

SMILES	inhibition	outcome
Nc1ccc(-c2nc3cc(N)ccc3n2CCO)cc1	–	inactive
COc1ccc(S(=O)(=O)NCc2ccccn2)c(Cl)c1Cl	1.35% (inactive)	–
CCN(CC)CCNC(=O)CCn1c(=S)[nH]c2cc3c(cc2c1=O)OCO3	–	inactive
C=CCn1cc(-c2ccccc2)cc(C#N)c1=O	5.41% (inactive)	–
Cc1ccc(CSc2nc3c(c(N(C)C)n2)CCCC3)cc1	–	inactive
CCN(CC)CCCNC(=O)CSc1nc(-c2cccs2)cc(C(F)(F)F)n1	–	inactive
COC(=O)/C=c1\sc2n(c1=O)C(C)=CC(C)(C)N=2	1.36% (inactive)	–
CCOC(=O)CCC(=O)N1CCOCCN(C(=O)CCC(=O)OCC)CCOCC1	2.7% (inactive)	–
Cc1ccc(N=Cc2nc(-c3ccc(C)cc3)oc2O)cc1	–	inactive
CC(C)(C)NC(=O)CSc1nnc(-c2ccccn2)n1Cc1ccccc1	–	inactive
COc1ccc(CNC(=O)c2c(-c3cc(Cl)c(OC)c(Cl)c3)noc2C)cc1	–	inactive
OCCCNc1ncnc2c1[nH]c1ccccc12	–	inactive
CC(=O)Nc1cccc(-c2cc(-c3c(Cl)cccc3Cl)no2)c1	–	inactive
O=C(CCn1nc(-c2ccccc2)ccc1=O)N1CCCC1	8.11% (inactive)	–
CN1CCN(S(=O)(=O)c2ccc(NC(=S)NC(=O)c3ccc(Cl)cc3)cc2)CC1	6.14% (inactive)	–
Cc1cccc(OCCCC(=O)NC(C)c2ccccc2)c1 (stereo not given)	5.46% (inactive)	–
CCn1c(=O)cc(N2CCC3(CC2)OCCO3)[nH]c1=O	16.2% (inactive)	–
Cn1cc(Cl)c(C(=O)Nc2nc3ccccc3s2)n1	–	inactive
CCC(C)(c1nnnn1-c1c(C)cccc1C)N(N=O)c1ccccc1Cl (stereo not given)	–	inactive
CSCCC(NS(=O)(=O)c1ccc2c(c1)oc(=O)n2C)C(=O)NC1CCCc2ccccc21 (stereo not given)	5.41% (inactive)	–
COc1ccc(S(N)(=O)=O)cc1C(=O)OCC(=O)NC(C)(C#N)C1CC1 (stereo not given)	7.42% (inactive)	–
O=c1cc(O)nc(SCc2ccccc2Cl)[nH]1	10.8% (inactive)	–
CSc1nc(N)c(C#N)c(-c2ccccc2Cl)c1C#N	3.38% (inactive)	–

SMILES	inhibition	outcome
COc1ccc(C2(O)CCN(Cc3nnnn3Cc3ccc(F)cc3)CC2)cc1	–	inactive
CC(C)(C)NCCCCOc1ccc(F)cc1	3.01% (inactive)	–
CCOc1ccc(NC(=O)c2ccccc2NS(C)(=O)=O)cc1	–	inactive
Cc1c(O)nc(SCC(=O)Nc2ccc3c4c(cccc24)CC3)n(-c2ccc(F)cc2)c1=O	3.3% (inactive)	–
CCOc1ccc(NC(=O)Cn2cncc2-c2ccc([N+](=O)[O-])cc2)cc1	6.82% (inactive)	–
Cc1cc(C)nc(N2N=C(C(C)(C)C)CC2=O)n1	1.36% (inactive)	–
COCCn1nnnc1C(c1cc2ccc(C)cc2[nH]c1=O)N(Cc1ccco1)Cc1cccs1 (stereo not given)	29.3% (inactive)	–
COc1cc2cc(C(c3nnnn3C3CCCC3)N(C)C3CCCCC3)c(=O)[nH]c2cc1OC (stereo not given)	–	inactive
CCCN(CC(=O)Nc1ccccc1OC)C(=O)CSc1ccc(Br)cc1C	14% (inactive)	–
COc1ccc(NC(=O)CSc2nnc(C)n2Cc2ccccc2)cc1	–	inactive
COc1ccc(NC(=O)CSc2nc(C)cc(C)n2)cc1	6.76% (inactive)	–
CSc1nc(C)cc(SCC(=O)Nc2ccccc2)n1	6.08% (inactive)	–
CC(=O)Nc1c(O)nc(SCC(=O)Nc2ccc(C(C)=O)cc2)[nH]c1=O	14.3% (inactive)	–
COc1cccc(NC(=O)CSc2nnnn2C(C)C)c1	3.38% (inactive)	–
CCN(CC)S(=O)(=O)c1ccc(NC(=O)CSc2nnc(-c3cccc(OC)c3)n2C)cc1	2.73% (inactive)	–
Cc1ccc[n+](CC(=O)c2cc3ccccc3oc2=O)c1	10.8% (inactive)	–
CCCc1nc(SCc2cccnc2)c2c(=O)n(C)c(=O)n(C)c2n1	3.38% (inactive)	–
O=C(NCc1ccc2c(c1)OCO2)C1CCCN1C(=O)Nc1ccccc1 (stereo not given)	2.7% (inactive)	–
CCn1c(=O)oc2cc(NC(=O)CCl)ccc21	–	inactive
COC(=O)Cn1ncn2c(cc3oc(C)cc32)c1=O	22.3% (inactive)	–
O=C(Cn1c(/C=C/c2ccccc2)nc2ccccc21)Nc1ccc(F)cc1	8.19% (inactive)	–
CC(C)OCCCNC(=O)c1cccs1	–	inactive
Cc1ccnc(NS(=O)(=O)c2ccc(NC(=O)Cc3cccs3)cc2)n1	–	inactive

SMILES	inhibition	outcome
O=C(Nc1ccc2nc(-c3ccccc3)[nH]c2c1)c1cccs1	1.35% (inactive)	–
CCCCN(CCCC)S(=O)(=O)c1ccc(NC(=O)Cc2cccs2)cc1	10.2% (inactive)	–
CN(Cc1cn(C)nc1-c1cccc(Cl)c1)Cc1nccn1C	–	inactive
N#Cc1nc(Cc2ccccc2)oc1NCCCn1ccnc1	6.76% (inactive)	–
O=C(COc1ccc(F)cc1)Nc1ccc(-n2cnnn2)cc1	3.38% (inactive)	–
CCOC(=O)C1CCCN(CCC(=O)Nc2ccc3c(c2)CCC3)C1 (stereo not given)	1.36% (inactive)	–
CCOC(=O)C1CCN(C(=O)C2CCN(c3nc4ccc(OC)cc4s3)CC2)CC1	4.77% (inactive)	–
O=C(Nc1ccc2c(c1)OCCO2)N1CCN(c2ccccc2)CC1	10.1% (inactive)	–
Cn1c(CN2CCCC2)nc2cc(NC(=O)Nc3ccccc3)ccc21	–	inactive
C/C(=C/C(=O)NCc1ccccc1)C(=O)O	8.78% (inactive)	–
CN(C)c1ccc(N/C=C/C(=O)c2ccco2)cc1	1.36% (inactive)	–
O=C(Nc1ccccc1C(F)(F)F)c1cc(-c2ccc(O)cc2)on1	–	inactive
O=C(CN(C(=O)CCNC(=O)c1ccco1)c1ccccc1)NC1CCCC1	4.77% (inactive)	–
COc1ccc(/C=C/C2=NC(=C\N(C)C)/C(=O)O2)cc1	9.46% (inactive)	–
Nc1nnc(CC2=CCCCC2)s1	3.38% (inactive)	–
CCOc1ccc(/C=C2\NC(=S)NC2=O)cc1	–	inactive
O=C(Cn1[nH]c(=O)c2ccccc2c1=O)OCC(=O)N(Cc1ccccc1)Cc1ccccc1	–	inactive
CC(C)Cc1ccc(C(C)C(=N)N)cc1 (stereo not given)	4.95% (inactive)	–
CC(C)N(C(=O)CO/N=C/c1cccc([N+](=O)[O-])c1)C(C)C	–	inactive
C=CCOc1ccc2c(c1)C(=NO)c1cc(OCC=C)ccc1-2	5.68% (inactive)	–
O=C(Nc1c2c(nn1-c1ccc(F)cc1)CS(=O)C2)C12CC3CC(CC(C3)C1)C2 (stereo not given)	0.68% (inactive)	–
CC(C)NC(=O)C1CCCN(S(=O)(=O)c2cccs2)C1 (stereo not given)	0.68% (inactive)	–
Cc1ccc2oc(=O)c3cnn(CC(=O)NC4CCCCC4C)c3c2c1 (stereo not given)	6.08% (inactive)	–

SMILES	inhibition	outcome
O=C(c1cnn2cccnc12)N1CCN(Cc2ccc3c(c2)OCO3)CC1	2.73% (inactive)	–
CC(=O)Nc1ccc(S(=O)(=O)N2CCN(CCCOc3ccccc3Cl)CC2)cc1	4.09% (inactive)	–
O=C(COc1ccccc1Cl)NCCc1ccc2c(c1)OCCO2	2.73% (inactive)	–
CCCCn1c(C(C)NC(=O)CC)nc2ccccc21 (stereo not given)	–	inactive
COc1ccc(CNS(=O)(=O)c2cc(Br)cc3c2N(C(C)=O)C(C)C3)cc1 (stereo not given)	0.82% (inactive)	–
COCC(C)NC(=O)C1CC(c2cccc(Br)c2)=NO1 (stereo not given)	3.38% (inactive)	–
COc1ccc(C2C(C#N)=C(SCC(=O)Nc3ccc(C)cc3)NC3=C2C(=O)CC(C)(C)C3)cc1 (stereo not given)	6.14% (inactive)	–
COC(=O)CSC1=C(C#N)C(c2ccccc2)CC(=O)N1 (stereo not given)	2.03% (inactive)	–
CCCNC(=S)NC1CCCC1	2.7% (inactive)	–
Cc1ccc(C(=O)CSc2ccccn2)cc1	26.4% (inactive)	–
Cc1nnc(SCc2cnc(-c3ccccc3)o2)[nH]c1=O	10.1% (inactive)	–
CCOc1cc(C2NC(=O)NC(O)(C(F)(F)F)C2C(=O)c2ccccc2)ccc1OC (stereo not given)	2.03% (inactive)	–
CSc1nc(N2CCOCC2)c2c3c(sc2n1)CCC3	1.65% (inactive)	–
CN(C)CCNc1ncnc2c1sc1nc(-c3ccccc3)c3c(c12)CCCC3	14.8% (inactive)	–
Clc1ccccc1Nc1c2c(nc3ncnn13)CCC2	–	inactive
CC(=O)NCc1c(Cl)cccc1-n1cccc1	–	inactive
CCCS(=O)(=O)NCc1cn2c(C)csc2n1	14.9% (inactive)	–
CN(C(=O)COc1ncnc2sccc12)c1ccccc1	4.95% (inactive)	–
COc1ccccc1NS(=O)(=O)c1cccs1	3.01% (inactive)	–
CCCCNc1nc2ccccc2nc1NS(=O)(=O)c1cccs1	13.5% (inactive)	–
Cc1cc(/C=C2\SC(=S)NC2=O)c(C)n1-c1ccc(O)cc1	–	inactive
Cc1cc(/C=C2\SC(=S)NC2=O)c(C)n1-c1ccccc1	–	inactive
CCc1ccc(-n2c(SCc3c(C)noc3C)nnc2-c2ccncc2)cc1	1.36% (inactive)	–

— PubChem BioAssay AID1117361 (Southern Research Institute, 2015)
